Sampled rows, rich in hits. Any-hit rate of the full collection: about 31%.
CYP2C9 act = increases human cytochrome P450 2C9 activity. AID 1024. recombinant CYP2C9, luciferin-H conversion, luminescence; hits give high values; factor 1 = untreated enzyme, 0 = blocked. P11712. actives 1.4% (n = 96,000). activation factor at 5 µM;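 active means activation factor of 2 or more for CYP2C9 at a 5 µM dose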;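 further: 0 = sulfaphenazole-blocked wells and 1 = vehicle-only wells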
CYP2C19 inh = human CYP2C19 inhibition. P33261. CYP2C19 Supersomes, luciferin-H EGE luminescence, 30 min. inhibition, % at 5 µM. actives 21% (n = 96,000);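 active means CYP2C19 inhibition above a set limit at 5 µM in the primary screen, cut at about 50% in these data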;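 further: plate controls were negative control wells for no effect and 2.5 mM tranylcypromine positive control for full effect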
Target sequence (P33261 whole entry, looked up): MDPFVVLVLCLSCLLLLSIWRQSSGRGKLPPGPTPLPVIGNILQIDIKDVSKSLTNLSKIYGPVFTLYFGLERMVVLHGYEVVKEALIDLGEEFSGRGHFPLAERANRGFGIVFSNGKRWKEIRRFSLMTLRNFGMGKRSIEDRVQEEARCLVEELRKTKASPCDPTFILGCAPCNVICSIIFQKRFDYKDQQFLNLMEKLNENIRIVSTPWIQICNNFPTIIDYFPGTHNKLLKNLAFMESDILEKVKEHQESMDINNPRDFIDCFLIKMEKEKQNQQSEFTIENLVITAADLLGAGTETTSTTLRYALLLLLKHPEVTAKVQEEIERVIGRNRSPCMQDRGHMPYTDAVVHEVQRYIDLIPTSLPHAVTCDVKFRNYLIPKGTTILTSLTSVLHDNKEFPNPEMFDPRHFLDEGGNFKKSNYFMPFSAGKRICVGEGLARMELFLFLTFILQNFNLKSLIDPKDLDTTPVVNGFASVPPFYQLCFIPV
CYP2C19 act = activators of human cytochrome P450 2C19; AID 1025; activation factor at 5 µM; 96,000 tested, under 10 active; recombinant CYP2C19, luciferin-H EGE luminescence; hits give high values; 0 = fully inhibited enzyme, 1 = untreated enzyme; P33261;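 active means activation factor of at least 2 at 5 µM in the primary screen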;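 further: 0 = wells with 2.5 mM tranylcypromine and 1 = vehicle-only wells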
CYP2C9 inh = inhibitors of human CYP2C9. P11712. CYP2C9 Supersomes, luciferin-H conversion, luminescence. inhibition, % at 5 µM. actives 20% (n = 96,000). AID 777;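 active means blocking of liver enzyme CYP2C9 beyond about 50% at 5 µM, limit read from the data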
* = called active by the depositor.

Screening COCCN1Cc2cccc(C(=O)N3CCN(c4cc(C)ccc4C)CC3)c2C1=O returned CYP2C9 act 0.3, CYP2C19 inh 75*, CYP2C19 act 0.3 and CYP2C9 inh 71*.
`CN(C)CC#CCCCCCCC#CCN(C)C` gave CYP2C9 act 1.1, CYP2C19 inh -11, CYP2C19 act 1.1 and CYP2C9 inh -14.
Screening CCOC(=O)c1c(C)c2c(n1C)CCC/C2=N\O returned CYP2C9 act 0.7, CYP2C19 inh 60*, CYP2C19 act 0.4 and CYP2C9 inh 33.
CC(C)NC(=O)COc1ccc(Cl)cc1Cl was read as CYP2C9 act 0.9, CYP2C19 inh 46, CYP2C19 act 0.5 and CYP2C9 inh 10.
For COc1ccccc1C(=O)Nc1cc2ccccc2oc1=O the results were CYP2C9 act 0.7, CYP2C19 inh 12, CYP2C19 act 0.9 and CYP2C9 inh 25.
`c1ccc(N2CCN(c3nnc(Cc4cccnc4)c4ccccc34)CC2)nc1` gave CYP2C9 act 0.7, CYP2C19 inh 53*, CYP2C19 act 0.5 and CYP2C9 inh 26.
For Cc1ccc(S(=O)(=O)N2CCOCC2)cc1C(=O)NCCCn1ccnc1 the results were CYP2C9 act 0.2, CYP2C19 inh 65*, CYP2C19 act 0.3 and CYP2C9 inh 76*.
For CCC(OC(=O)c1cccs1)C(=O)NCc1ccc2c(c1)OCO2 (stereo unspecified) the results were CYP2C9 act 0.2, CYP2C19 inh 69*, CYP2C19 act 0.3 and CYP2C9 inh 79*.
O=C(CN1CCN(C(=O)c2ccco2)CC1)Nc1ccccc1-c1ccccc1 was read as CYP2C9 act 0.2, CYP2C19 inh 76*, CYP2C19 act 0.2 and CYP2C9 inh 80*.
CN(C(=O)COC(=O)CNS(=O)(=O)/C=C/c1ccccc1)C1CCS(=O)(=O)C1 (stereo unspecified) was read as CYP2C9 act 0.9, CYP2C19 inh -2, CYP2C19 act 1 and CYP2C9 inh 8.
For CN(C)c1ccc(N2CN=C3SCC(=O)N3C2)cc1 the results were CYP2C9 act 0.9, CYP2C19 inh 13, CYP2C19 act 0.9 and CYP2C9 inh 10.
`CS(=O)(=O)Nc1ccc(C(=O)NCc2ccco2)cc1` gave CYP2C9 act 1, CYP2C19 inh -15, CYP2C19 act 1.1 and CYP2C9 inh 4.
For O=C(OCCN1C(=O)c2ccccc2C1=O)c1ccc(S(=O)(=O)N2CCCCCC2)cc1 the results were CYP2C9 act 0.2, CYP2C19 inh 42, CYP2C19 act 0.6 and CYP2C9 inh 82*.
For COc1ccccc1N(CC(N)=O)S(=O)(=O)c1ccc(C)cc1 the results were CYP2C9 act 0.6, CYP2C19 inh 28, CYP2C19 act 0.7 and CYP2C9 inh 44.
CN(C)/C=C1\N=C(c2cccs2)OC1=O was read as CYP2C9 act 1, CYP2C19 inh 6, CYP2C19 act 0.9 and CYP2C9 inh -4.
COc1cc(CC(=O)OCC(=O)Nc2ncc(Cl)cc2Cl)cc(OC)c1OC was read as CYP2C9 act 0.5, CYP2C19 inh 67*, CYP2C19 act 0.3 and CYP2C9 inh 45.
`CS(=O)(=O)N(CC(=O)NCCSc1ccc(Cl)cc1)c1ccc2c(c1)OCO2` gave CYP2C9 act 0.4, CYP2C19 inh 69*, CYP2C19 act 0.3 and CYP2C9 inh 62*.
For CN(CC(=O)Nc1c(Cl)cccc1Cl)C(=O)CCCN1C(=O)c2ccccc2C1=O the results were CYP2C9 act 0.1, CYP2C19 inh 30, CYP2C19 act 0.7 and CYP2C9 inh 86*.
COC(=O)c1ccc(/C=C/C(=O)c2ccc(OC)c(OC)c2)cc1 was read as CYP2C9 act 0.8, CYP2C19 inh 39, CYP2C19 act 0.6 and CYP2C9 inh 23.
Screening CC(O)CN1C(=O)C(CC(=O)Nc2ccc(Cl)cc2)SC1=Nc1ccccc1 (stereo unspecified) returned CYP2C9 act 0.3, CYP2C19 inh 72*, CYP2C19 act 0.3 and CYP2C9 inh 67*.
Cc1nc(NS(=O)(=O)c2cccs2)c2c3c(sc2n1)CCC3 was read as CYP2C9 act 1, CYP2C19 inh -8, CYP2C19 act 1.1 and CYP2C9 inh 3.
For COc1ccccc1C(c1nnnn1C(C)(C)C)N1CCN(Cc2ccncc2)CC1 (stereo unspecified) the results were CYP2C9 act 0.1, CYP2C19 inh 79*, CYP2C19 act 0.2 and CYP2C9 inh 89*.
`Cn1cnc2c1c(=O)n(Cc1ccccc1)c(=O)n2C` gave CYP2C9 act 1, CYP2C19 inh 25, CYP2C19 act 0.8 and CYP2C9 inh 4.
Screening O=C(Nc1ccc(N2CCCCC2)c(Cl)c1)c1ccc2c(c1)OCCO2 returned CYP2C9 act 0.3, CYP2C19 inh 30, CYP2C19 act 0.7 and CYP2C9 inh 68*.
Screening O=C1/C(=C/c2ccccc2)CCCc2ccccc21 returned CYP2C9 act 0.9, CYP2C19 inh 15, CYP2C19 act 0.9 and CYP2C9 inh 6.
Cc1cc2c(C)nc(Cc3ccccc3)nc2o1 was read as CYP2C9 act 0.9, CYP2C19 inh 74*, CYP2C19 act 0.3 and CYP2C9 inh 9.
`Cc1[nH]c2ccccc2c1[C@H]1[C@@H](CC#N)C1(C)C` gave CYP2C9 act 0.7, CYP2C19 inh 48, CYP2C19 act 0.5 and CYP2C9 inh 28.
COCCNC(=O)CN(c1cc(Cl)ccc1OC)S(C)(=O)=O was read as CYP2C9 act 0.9, CYP2C19 inh 7, CYP2C19 act 0.9 and CYP2C9 inh 10.
CCOC(=O)c1nc(Nc2ccc(C)cc2)c2ccccc2n1 was read as CYP2C9 act 0.3, CYP2C19 inh 71*, CYP2C19 act 0.3 and CYP2C9 inh 66*.
COCCOC(=O)C1=C(C)NC(SCC(=O)NC(C)(C)C)=C(C#N)C1c1ccco1 (stereo unspecified) was read as CYP2C9 act 0.1, CYP2C19 inh 82*, CYP2C19 act 0.2 and CYP2C9 inh 86*.
Screening CC(C)(C)c1ccc(OCCn2ccccc2=O)cc1 returned CYP2C9 act 0.6, CYP2C19 inh 70*, CYP2C19 act 0.3 and CYP2C9 inh 40.
`Cc1cc(O)c(C(C)C)cc1N=C1CSC(=O)N1` gave CYP2C9 act 0.6, CYP2C19 inh 3, CYP2C19 act 1 and CYP2C9 inh 38.
COc1cc2c(cc1OC)-c1nc3ccccc3c(=O)n1C(C)(C)C2 was read as CYP2C9 act 0.4, CYP2C19 inh 26, CYP2C19 act 0.7 and CYP2C9 inh 56*.
Screening CC(CC(C)C(=O)N1CCOCCN(C(=O)C(C)CC(C)C(=O)O)CCOCC1)C(=O)O (stereo unspecified) returned CYP2C9 act 1, CYP2C19 inh 6, CYP2C19 act 0.9 and CYP2C9 inh 2.
Screening COCc1cc(C)nc(SCC(=O)N2CCC(C)CC2)c1C#N returned CYP2C9 act 0.9, CYP2C19 inh 49, CYP2C19 act 0.5 and CYP2C9 inh 7.
For CCn1c2ccccc2c2cc(C3C(C#N)=C(C)NC(C)=C3C#N)ccc21 the results were CYP2C9 act 0, CYP2C19 inh 100*, CYP2C19 act 0 and CYP2C9 inh 95*.
For CCOC(=O)N1CCN(C(=O)c2cc3cc(Br)ccc3oc2=O)CC1 the results were CYP2C9 act 1, CYP2C19 inh 13, CYP2C19 act 0.9 and CYP2C9 inh 2.
